Results on 35 molecules are retold here after PubChem BioAssay.

The source made the active and inactive calls.

One experiment is described as follows: small-molecule microarray binders of probe aXIP, primary screen, biochemical, NeuroSMM set, 635/667 nm fluorescence (AID 1119).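 Note: probe is the protein aXip251-270 applied at 1 µg/mL to compound-printed slides; binding of probe to printed compounds measured as 667 nm fluorescence plus signal to noise.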 As to conditions: higher = more signal, called active from +8 up or from −8 down.
`CC#CCO[Si](C#CCCCCCC)(C(C)C)C(C)C`: the composite Z-score is -0.244 (inactive).

Consider `C=CCC(OC(C)=O)[C@@H]1[C@@H](N(Cc2ccc(-c3ccccc3)cc2)C(=O)c2ccc(C)cc2)c2cc(OCCCO)ccc2N1C(=O)c1ccc2ccccc2c1` (stereo not given in full), for which the composite Z-score was -0.46 (inactive).

With `COc1ccc(C(O)C2C=CC3C(=O)N(C)C(=O)C3N2Nc2ccc([N+](=O)[O-])cc2[N+](=O)[O-])cc1OCc1ccccc1` (stereo not given), the composite Z-score was -0.213 (inactive).

For the molecule `CN1C(=O)C2C=CC(C(O)c3ccc(-c4ccccc4)s3)N(Nc3ccccc3)C2C1=O` (stereo not given), the composite Z-score was 0.498 (inactive).

For `N#Cc1ccc(C(O)C2C=CC3C(=O)NC(=O)C3N2Nc2ccccn2)cc1` (stereo not given), the composite Z-score is -0.483 (inactive).

`CCCC=C(CCC)[C@@H](NC(=O)c1ccco1)c1ccc(C(=O)OC)cc1`: the composite Z-score was -0.0549 (inactive).

Turning to `COc1ccc([Si](C)(C)[C@@H]2[C@@H](CC(=O)N(CCO)Cc3ccccc3)O[C@]3(C(=O)N(Cc4ccc(N5CCC5=O)cc4)c4ccccc43)[C@H]2C)cc1`, the composite Z-score was -0.272 (inactive).

As to `Cc1ccc(F)cc1S(=O)(=O)N[C@@H]1CCN(Cc2ccc3[nH]ccc3c2)C1`, the composite Z-score was 0.688 (inactive).

As to `C=C(/C(=C/C[C@H](OC(=O)c1ccncc1)c1ccccc1OCCO)c1cc(C(=O)OC)ccc1OC)C(C)C`, the composite Z-score is -0.104 (inactive).

In the case of `CCOC(=O)C1=CC[C@@H](c2ccc(F)cc2)N(S(=O)(=O)c2ccc(C)cc2)[C@H]1c1ccc([N+](=O)[O-])cc1`, the composite Z-score was 0.348 (inactive).

On to `C=CC[C@@]1(C(=O)N(C)C)N=C(c2ccc(OCCCO)cc2)O[C@@H]1c1ccccc1`, for which the composite Z-score is -0.593 (inactive).

In the case of `CC(C)C(=C=CC[C@@H](O)c1cccc(OCCO)c1)CCO`, the composite Z-score is -0.137 (inactive).

As for `[N-]=[N+]=NCc1ccccc1C[C@]1(C(=O)N2CCOCC2)N=C(c2ccc(OCCCO)cc2)O[C@H]1c1ccccc1CN=[N+]=[N-]`, the composite Z-score is -0.161 (inactive).

For `COc1ccc(NN2C(C(O)c3cc(C(F)(F)F)cc(C(F)(F)F)c3)C=CC3C(=O)N(C4CCCCC4)C(=O)C32)cc1` (stereo not given), the composite Z-score is -0.0097 (inactive).

As to `CC=CC(O)C1C=CC2C(=O)N(C)C(=O)C2N1NC(=O)OC(C)(C)C` (stereo not given), the composite Z-score is 0.397 (inactive).

With `[N-]=[N+]=NCc1ccccc1[C@@H]1OC(c2ccc(OCCCO)cc2)=N[C@]1(Cc1ccccc1)C(=O)NCc1ccccc1`, the composite Z-score is -0.04 (inactive).

Consider `COCCOC(=O)N1C(=O)[C@@]2(c3cc(C#CCCO)ccc31)[C@H](C(=O)N1CCc3cc(OC)c(OC)cc3C1)[C@H]1C(=O)O[C@H](c3ccccc3)[C@H](c3ccccc3)N1[C@@H]2c1ccccc1OCCO`, for which the composite Z-score is 0.471 (inactive).

In the case of `C=CCOC(=O)[C@@H]1[C@H]2C(=O)O[C@H](c3ccccc3)[C@H](c3ccccc3)N2[C@H](c2ccc(OCCOC(=O)[C@H]3C[C@H]4C(=O)NCC(=O)N4[C@H]3c3ccc(O)cc3)cc2)[C@@]12C(=O)Nc1ccc(I)cc12`, the composite Z-score was 0.683 (inactive).

For `C=CCC(OC(C)=O)[C@@H]1[C@@H](N(Cc2cc3ccccc3o2)C(=O)Cc2ccc(OC)cc2)c2cc(OCCCO)ccc2N1C(=O)Cc1ccc2ccccc2c1` (stereo not given in full), the composite Z-score is -0.374 (inactive).

Consider `C[C@H]1C2[C@H](Cc3ccccc3)NC(=O)[C@]23C(=O)NCC(=O)N2CCC[C@H]2C(=O)NC/C=C\C/C=C/C3[C@@H]2O[C@]12C` (stereo not given in full), for which the composite Z-score was -0.403 (inactive).

Consider `COC(=O)C1=CC(CCCO)=CC(C2CC2)N(Cc2cccc(OC(F)(F)F)c2)C=C1C(=O)OC` (stereo not given), for which the composite Z-score is 0.816 (inactive).

As for `CCCCC(O)C1C=CC2C(=O)NC(=O)C2N1Nc1ccccn1` (stereo not given), the composite Z-score is 0.0557 (inactive).

`CCCCC(=C=CC[C@H](O)c1ccc(OCCO)cc1)C[C@H](O)c1ccccn1`: the composite Z-score was 0.611 (inactive).

As to `CC(C)CNC(=O)[C@@H]1c2ccccc2C(=O)N(CC23CC4CC(CC(C4)C2)C3)[C@H]1c1ccc(CO)cc1`, the composite Z-score was 0.642 (inactive).

Turning to `CCN(CC)c1ccc(N2CC=CC34O[C@@H]5C=CCOC(=O)[C@@H]5[C@H]3C(=O)N(CCCO)[C@@H]4C2=O)cc1` (stereo not given in full), the composite Z-score was 0.547 (inactive).

The next experiment is described as follows: small-molecule binders of probe aNOTCH3, primary screen, biochemical, small-molecule microarray, 635/667 nm fluorescence (AID 1120).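 Note: probe is a biotin-tagged antibody raised against NOTCH3 rather than NOTCH3 protein; score merges spot fluorescence near 667 nm with spot signal to noise.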 The following applies: higher = more signal.
Consider `C=CCNC(=O)[C@H]1[C@@H]2C(=O)O[C@@H](c3ccccc3)[C@@H](c3ccccc3)N2[C@@H](c2ccc(O)cc2)[C@]12C(=O)Nc1ccc(C#CC3=CCCCC3)cc12`, for which the composite z-score was -0.119.

With `COC(=O)[C@@]1(Cc2ccccc2)[C@H]2c3cc(C(=O)N4CCCC4)n(Cc4ccc(C(F)(F)F)nc4)c3C[C@H]2CN1C(=O)c1ccccc1`, the composite z-score stood at 0.843.

In the case of `O=C1OCCC/C=C\[C@H]2OC34C=CCN(Cc5ccccc5)C(=O)[C@H]3N(CCCCCO)C(=O)[C@@H]4C12` (stereo not given in full), the composite z-score is -0.366.

Take `CN(C)CCCNC(=O)[C@@]1(Cc2ccccc2I)c2ccccc2C(=O)N(Cc2ccccc2)[C@H]1c1ccc(CO)cc1`: the composite z-score is -0.467.

For the molecule `COC(=O)c1c(CC[C@@H](CO)NC(=O)N[C@@H](Cc2ccccc2)Cn2cc(-c3cncn3C)nn2)oc(C(C)=O)c1C(=O)OC`, the composite z-score worked out at 0.212.

`CC(c1ccccc1)C(O)C1C=CC2C(=O)N(c3ccccc3)C(=O)C2N1Nc1ccc(C#N)cc1` (stereo not given) showed a composite z-score of 0.609.

In turn, `CC(=O)c1ccc(C(O)C2C=CC3C(=O)N(C)C(=O)C3N2NC(=O)OC(C)(C)C)cc1` (stereo not given) yielded a composite z-score of 0.103.

As to `C=CCC(OC(C)=O)[C@@H]1[C@@H](N(Cc2ccc(-c3ccccc3)cc2)C(=O)c2cccc3ccccc23)c2cc(OCCCO)ccc2N1C(=O)c1ccc2ccccc2c1` (stereo not given in full), the composite z-score was -0.0377.

`COC(=O)[C@@H]1N=C(c2ccc(OCCCO)cc2)O[C@@H]1c1ccccc1CN=[N+]=[N-]` had a composite z-score of 0.181.

Take `CCOC(=O)C1=CC[C@@H](c2ccccc2)N(S(=O)(=O)c2ccc(C)cc2)[C@H]1C#N`: the composite z-score is 0.213.

Take `CC#CCO[Si](C#CCCCCCC)(C(C)C)C(C)C`: the composite z-score is -0.597.

Molecule `C=CCC(OC(C)=O)[C@@H]1[C@@H](N(Cc2ccc(-c3ccccc3)cc2)C(=O)c2ccc(C)cc2)c2cc(OCCCO)ccc2N1C(=O)c1ccc2ccccc2c1` (stereo not given in full) had a composite z-score of 0.0282.

As to `COc1ccc(C(O)C2C=CC3C(=O)N(C)C(=O)C3N2Nc2ccc([N+](=O)[O-])cc2[N+](=O)[O-])cc1OCc1ccccc1` (stereo not given), the composite z-score came to 0.583.

As to `CN1C(=O)C2C=CC(C(O)c3ccc(-c4ccccc4)s3)N(Nc3ccccc3)C2C1=O` (stereo not given), the composite z-score was 0.403.

`N#Cc1ccc(C(O)C2C=CC3C(=O)NC(=O)C3N2Nc2ccccn2)cc1` (stereo not given) displayed a composite z-score of 0.0297.

`CCCC=C(CCC)[C@@H](NC(=O)c1ccco1)c1ccc(C(=O)OC)cc1` gave a composite z-score of 0.281.

In the case of `COc1ccc([Si](C)(C)[C@@H]2[C@@H](CC(=O)N(CCO)Cc3ccccc3)O[C@]3(C(=O)N(Cc4ccc(N5CCC5=O)cc4)c4ccccc43)[C@H]2C)cc1`, the composite z-score was -0.178.

As to `Cc1ccc(F)cc1S(=O)(=O)N[C@@H]1CCN(Cc2ccc3[nH]ccc3c2)C1`, the composite z-score is 0.128.

As for `C=C(/C(=C/C[C@H](OC(=O)c1ccncc1)c1ccccc1OCCO)c1cc(C(=O)OC)ccc1OC)C(C)C`, the composite z-score is -0.0288.

As for `CCOC(=O)C1=CC[C@@H](c2ccc(F)cc2)N(S(=O)(=O)c2ccc(C)cc2)[C@H]1c1ccc([N+](=O)[O-])cc1`, the composite z-score came to 0.137.

Molecule `C=CC[C@@]1(C(=O)N(C)C)N=C(c2ccc(OCCCO)cc2)O[C@@H]1c1ccccc1` registered a composite z-score of 0.315.

`CC(C)C(=C=CC[C@@H](O)c1cccc(OCCO)c1)CCO` showed a composite z-score of 0.0996.

With `[N-]=[N+]=NCc1ccccc1C[C@]1(C(=O)N2CCOCC2)N=C(c2ccc(OCCCO)cc2)O[C@H]1c1ccccc1CN=[N+]=[N-]`, the composite z-score amounted to 0.598.

`COc1ccc(NN2C(C(O)c3cc(C(F)(F)F)cc(C(F)(F)F)c3)C=CC3C(=O)N(C4CCCCC4)C(=O)C32)cc1` (stereo not given): the composite z-score is 1.02.

On to `CC=CC(O)C1C=CC2C(=O)N(C)C(=O)C2N1NC(=O)OC(C)(C)C` (stereo not given), for which the composite z-score came to 0.0687.

Molecule `[N-]=[N+]=NCc1ccccc1[C@@H]1OC(c2ccc(OCCCO)cc2)=N[C@]1(Cc1ccccc1)C(=O)NCc1ccccc1` yielded a composite z-score of 0.0774.

`COCCOC(=O)N1C(=O)[C@@]2(c3cc(C#CCCO)ccc31)[C@H](C(=O)N1CCc3cc(OC)c(OC)cc3C1)[C@H]1C(=O)O[C@H](c3ccccc3)[C@H](c3ccccc3)N1[C@@H]2c1ccccc1OCCO`: the composite z-score was determined as 0.285.

On to `C=CCOC(=O)[C@@H]1[C@H]2C(=O)O[C@H](c3ccccc3)[C@H](c3ccccc3)N2[C@H](c2ccc(OCCOC(=O)[C@H]3C[C@H]4C(=O)NCC(=O)N4[C@H]3c3ccc(O)cc3)cc2)[C@@]12C(=O)Nc1ccc(I)cc12`, for which the composite z-score was -0.0711.

Take `C=CCC(OC(C)=O)[C@@H]1[C@@H](N(Cc2cc3ccccc3o2)C(=O)Cc2ccc(OC)cc2)c2cc(OCCCO)ccc2N1C(=O)Cc1ccc2ccccc2c1` (stereo not given in full): the composite z-score was -0.0391.

`C[C@H]1C2[C@H](Cc3ccccc3)NC(=O)[C@]23C(=O)NCC(=O)N2CCC[C@H]2C(=O)NC/C=C\C/C=C/C3[C@@H]2O[C@]12C` (stereo not given in full) had a composite z-score of 0.155.

As to `COC(=O)C1=CC(CCCO)=CC(C2CC2)N(Cc2cccc(OC(F)(F)F)c2)C=C1C(=O)OC` (stereo not given), the composite z-score was -0.0039.

For the molecule `CCCCC(O)C1C=CC2C(=O)NC(=O)C2N1Nc1ccccn1` (stereo not given), the composite z-score is -0.155.

`CCCCC(=C=CC[C@H](O)c1ccc(OCCO)cc1)C[C@H](O)c1ccccn1` had a composite z-score of 0.102.

With `CC(C)CNC(=O)[C@@H]1c2ccccc2C(=O)N(CC23CC4CC(CC(C4)C2)C3)[C@H]1c1ccc(CO)cc1`, the composite z-score was -0.004.

Consider `CCN(CC)c1ccc(N2CC=CC34O[C@@H]5C=CCOC(=O)[C@@H]5[C@H]3C(=O)N(CCCO)[C@@H]4C2=O)cc1` (stereo not given in full), for which the composite z-score is -0.0971.
